Laboratory results reported in PubChem BioAssay AID686979 (National Center for Advancing Translational Sciences (NCATS), 2013).
Hit rate of the full screen: of about 420,000 compounds, about 50,000 (12%) were called active. Inconclusive results (about 26%) are left out. Calls come from the whole dose curve; as a rule, active = well fitted inhibition curve with a large enough effect; inconclusive = small, poorly fitted or top-dose-only effect; inactive = flat fitted curve, though single readings scatter. The sample as a whole holds a higher share of actives than the screen did.

experiment: qHTS for Inhibitors of human tyrosyl-DNA phosphodiesterase 1 (TDP1): qHTS in cells in presence of CPT; conditions: chicken DT40 Tdp1-/-;hTDP1 cells + 20 nM CPT, ATP luminescence, 48 h; series mostly up to 46.2 µM; activity change, negative = growth inhibition: at the top concentration; note: nearly all actives have a fitted effect of over 55% in size
Procedure, shortened: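 Cell growth measured by CellTiter-Glo luminescence after a minimum 48 h, 37 C compound exposure with 20 nM CPT in Tdp1-knockout DT40 cells stably expressing hTDP1, seeded 400/well; qHTS titration format.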
% is set by controls: 0 for no effect and ±100 for the full control effect; potency is the fitted concentration of half-maximal effect.

| SMILES | activity change, negative = growth inhibition | Potency |
| --- | --- | --- |
| COc1cc(C(=O)NCc2nnc(SCC(=O)c3ccc(Cl)cc3)o2)cc(OC)c1OC | -18.9% (inactive) |  |
| Cc1nc(-c2ccccc2)sc1C(=O)/C=C/c1ccccc1 |  | 23.1 µM (active) |
| Cc1cc(C)cc(NC(=O)CSc2ccccc2)c1 | -19.7% (inactive) |  |
| CCNC(=O)N1CCN(S(=O)(=O)c2ccc3c(c2)OCCCO3)CC1 | -1.82% (inactive) |  |
| COC(=O)/C(=C\Nc1ccccc1)NC(=O)c1ccc(Cl)cc1Cl | -12.4% (inactive) |  |
| O=[N+]([O-])c1ccccc1Nc1ccc(O)cc1 | -34.1% (inactive) |  |
| COc1ccc(CCN(C)C(=O)C2CCCN(Cc3ccc(OC)c(OC)c3)C2)cc1OC (stereo not given) | 34.4% (inactive) |  |
| Cc1ccc(Cl)cc1NC(=O)CCC(=O)N1CC(C)Sc2ccccc21 (stereo not given) |  | 23.1 µM (active) |
| CC(=O)N/C(=C\c1ccccc1)C(=O)OC(C)C(=O)N(C)c1ccccc1 (stereo not given) | 9.34% (inactive) |  |
| O=C(Nc1cc(-c2nn(CC(=O)N3CCCCC3)c(=O)c3ccccc23)ccc1N1CCOCC1)c1ccc(Cl)cc1 | -5.93% (inactive) |  |
| CC(C)CCNC(=O)c1cccnc1Sc1ccccc1 | 7.04% (inactive) |  |
| O=C(COc1ccc2c3c(c(=O)oc2c1)CCCC3)NCC(O)c1ccccc1 (stereo not given) |  | 20.6 µM (active) |
| CC1=NOC(=O)/C1=C\c1ccccc1 | -5.28% (inactive) |  |
| COC(=O)c1c(C)[nH]c(C(=O)NCCc2ccc(S(N)(=O)=O)cc2)c1C | -0.0885% (inactive) |  |
| Cc1cccc(S(=O)(=O)c2cn(Cc3ccccc3)c3cc(N4CCOCC4)c(F)cc3c2=O)c1 |  | 6.51 µM (active) |
| CCOC(=O)C1CCN(C(=O)CC2C(=O)N(Cc3ccccc3)C(C)c3nc4ccccc4n32)CC1 (stereo not given) | -26.1% (inactive) |  |
| Cc1cc(OCC(=O)NC2CCN(C)CC2)ccc1[N+](=O)[O-] | -5.16% (inactive) |  |
| O=C(NCC1CCCO1)/C(=C/c1ccc(Cl)cc1)NC(=O)c1ccccc1 (stereo not given) | -17.3% (inactive) |  |
| COc1ccc(NC(=O)CC2SC(N3CCCCC3)=NC2=O)cc1OC (stereo not given) | 12.9% (inactive) |  |
| COc1cc2c(cc1OC)C(COc1ccc(F)cc1)N(C(=O)c1ccccc1F)CC2 (stereo not given) |  | 18.4 µM (active) |
| C[C@H](CO)N1C[C@H](C)[C@@H](CN(C)Cc2ccc3c(c2)OCO3)OCc2cnnn2CCCC1=O | 9% (inactive) |  |
| Cc1ccc(C(=O)OC2=CC(=O)CC(C)(C)C2)cc1 | -2.38% (inactive) |  |
| COc1ccc(-c2noc(CCC(=O)N(C)c3ccccc3C)n2)cc1 | -22.6% (inactive) |  |
| COc1cccc(-c2nn(C)c3sc(C(=O)N4CCN(c5ccccc5)CC4)cc23)c1 |  | 23.1 µM (active) |
| COCCCNC(=S)N(CCN(C)C)Cc1cc2cc3c(cc2[nH]c1=O)OCCO3 | -2.43% (inactive) |  |

| SMILES | activity change, negative = growth inhibition | Potency |
| --- | --- | --- |
| C=CCOC(=O)C1=C[C@@H](c2ccccc2)C[C@@H](OCc2ccc(CO)cc2)O1 | -18.7% (inactive) |  |
| COc1cccc(NC(=O)C2(C)CCN2Cc2ccccc2Cl)c1 (stereo not given) |  | 25.9 µM (active) |
| CC(=O)N[C@@H](C)C(=O)N1CCC(n2nccc2NC(=O)CCCc2ccccc2)CC1 | 7.97% (inactive) |  |
| CCOC(=O)N1CCN(C(=O)C2CCCN(c3ncnc4c3sc3cccc(F)c34)C2)CC1 (stereo not given) | -104% (inactive) |  |
| CCNC(=O)c1ccc(OCC(=O)Nc2ccc(F)cc2)c(OC)c1 | 0.955% (inactive) |  |
| C#CCNC(=O)C[C@@H]1C[C@@]2(C(=O)OCC)CCCC=C2N(Cc2ccco2)C1=O | -5.49% (inactive) |  |
| Cc1ccc(NC(=O)c2ccccn2)cc1S(=O)(=O)N1CCOCC1 | -21.4% (inactive) |  |
| CCC1(CC)C(=O)C2=C3C1[C@H](C(=O)OC)C=C(C(=O)OC)C[C@H]3[C@H]1C(=O)N(Cc3ccccc3)C(=O)[C@H]1[C@H]2C (stereo not given in full) |  | 4.61 µM (active) |
| COc1ccc(C2Nc3ccccc3C(=O)N2c2ccc(F)cc2)cc1Cn1nnc2ccccc21 (stereo not given) | -12.8% (inactive) |  |
| Cc1cccc(C(=O)OC(C)C(=O)NC2CCCc3ccccc32)c1O (stereo not given) | 4.8% (inactive) |  |
| COCC(C)NC(=O)CSc1nc2nn(-c3ccccc3)c(=O)c-2c2n1CCCCC2 (stereo not given) | 2.87% (inactive) |  |
| Cc1ccc(N(C(=O)CNC(=O)c2ccco2)C(C(=O)NC2CCCC2)c2ccncc2)cc1 (stereo not given) | 3.72% (inactive) |  |
| COc1ccc(N(CC(=O)NCCSCc2cccc(Cl)c2)S(C)(=O)=O)cc1 | -0.225% (inactive) |  |
| Cc1cccc(NC(=O)CN2CCN(C(=O)C3CCN(C(=O)/C=C/c4ccccc4)CC3)CC2)c1C |  | 16.4 µM (active) |
| Cc1ccc(S(=O)(=O)NCC(=O)Nc2ccc3c(c2)OCCO3)cc1 | 1.97% (inactive) |  |
| CCc1ccccc1NC(=O)CSc1nnc(CCNC(=O)OC(C)(C)C)o1 | 4.67% (inactive) |  |
| Cn1c(=O)c(CCc2ccccc2)nc2cnc(Nc3ccccc3)nc21 | 6.87% (inactive) |  |
| CS(=O)(=O)Nc1ccc(C2=NN(S(C)(=O)=O)C(c3cccs3)C2)cc1 (stereo not given) | -4.9% (inactive) |  |
| Nc1[nH][nH]c(=O)c1N=Nc1ccc2c(c1)OCO2 | -26.6% (inactive) |  |
| COCCN(C(=O)CCC(=O)Nc1nccs1)C(C(=O)NC(C)(C)C)c1ccc(Cl)cc1 (stereo not given) | -4.68% (inactive) |  |
| COc1ccc(-n2nc3c(N4CCC(C(=O)NCc5ccccc5)CC4)nnc(C)c3c2C)cc1 | -21.8% (inactive) |  |
| C/C(N)=C(/C#N)C(=O)COC(=O)C1CCN(C(=O)c2ccc(Cl)cc2)CC1 | 1.82% (inactive) |  |
| CCc1c(-c2ccc(F)cc2)ncn1Cc1cccc(-c2ccccc2)c1 |  | 11.6 µM (active) |
| O=C(CCCCCn1c(=O)[nH]c2ccccc2c1=O)NCCc1c[nH]c2ccccc12 | -24.7% (inactive) |  |
| O=C1CC(N2CCN(c3ccc(F)cc3)CC2)C(=O)N1c1ccccc1 (stereo not given) | -10.3% (inactive) |  |
